± gives the standard deviation.
Key:
Details in all cases: modulator concentration 10 µM
[1] = system: RAW-Dual (murine macrophage reporter line); experiment: NF-kB reporter (SEAP) activity fold change vs agonist alone; higher = enhanced NF-kB activity
How it was run: (§1)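 RAW-Dual murine macrophage reporter cells were plated at 50 000 per well in 384-well plates, pin-transferred compound to 10 μM final, and pre-incubated for 1 hour at 37 °C before a PRR agonist was added and the cells incubated overnight. NF-κB activity was read from supernatant SEAP with QUANTI-Blue at 620 nm absorbance, and IRF activity from Lucia luciferase with QUANTI-Luc by luminescence. Each signal was expressed as fold change by dividing by the mean agonist-only control on the same plate. Two replicate plates were averaged, with errors obtained by propagation.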

[2] = system: RAW-Dual (murine macrophage reporter line); experiment: IRF reporter (Lucia luciferase) activity fold change vs agonist alone; higher = enhanced IRF activity
How it was run: as §1

[3] = system: RAW-Dual (murine macrophage reporter line); experiment: viability score (confluency relative to resting cells, overnight) (fraction); higher = more viable, active = viable (0.7 or more)
How it was run: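 Compound was added at a final 10 μM to RAW-Dual macrophages in 384-well plates and left overnight. Confluency was imaged with IncuCyte, and two masks were generated in IncuCyte software over all imaged wells. Each viability score is confluency relative to resting cells, and a compound met the cutoff only when both masks were above 70% of resting cells.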

[4] = agonist: CpG ODN 1826 0.5 ug/mL

Row | SMILES | NF-kB reporter [1, 4] | NF-kB reporter ([1]; agonist: LPS 0.1 ug/mL) | NF-kB reporter ([1]; agonist: MPLA […]) | IRF reporter ([2]; agonist: 3'3'-cGAMP 10 ug/mL) | IRF reporter ([2]; agonist: LPS 0.1 ug/mL) | IRF reporter ([2]; agonist: MPLA […]) | viability score [3]
1 | N#C[C@@H]1CCCN1C(=O)CNC12CC3CC(CC(O)(C3)C1)C2 | 0.79 ± 0.14 | 0.851 ± 0.15 | 0.862 ± 0.048 | 0.863 ± 0.06 | 1.05 ± 0.18 | 1.11 ± 0.21 | 0.993 (active)
2 | Cl.OC(CC#CCN1CCCC1)(c1ccccc1)c1ccccc1 | 0.726 ± 0.13 | 1.08 ± 0.086 | 0.967 ± 0.074 | 0.748 ± 0.019 | 1.28 ± 0.15 | 1.42 ± 0.17 | 0.597 (inactive)
3 | Cc1ccccc1C(OCCN(C)C)c1ccccc1.O=C(O)CC(O)(CC(=O)O)C(=O)O (centres undefined) | 1.35 ± 0.36 | 1.34 ± 0.23 | 2.11 ± 1 | 0.582 ± 0.024 | 1.51 ± 0.14 | 1.25 ± 0.12 | 0.981 (active)
4 | CCN(CC)c1ccc(C2Nc3ccccc3-c3nnc(SC)nc3O2)c(OC)c1 (centres undefined) | 0.889 ± 0.07 | 0.986 ± 0.066 | 0.985 ± 0.059 | 0.954 ± 0.024 | 1.39 ± 0.24 | 0.87 ± 0.076 | 1.01 (active)
5 | CCSc1nnc(NC(=O)C2CC3CCC2C3)s1 (centres undefined) | 0.941 ± 0.058 | 0.969 ± 0.06 | 0.884 ± 0.06 | 1.29 ± 0.098 | 1.4 ± 0.092 | 1.09 ± 0.1 | 0.94 (active)
6 | COc1ccc(C(=O)Nc2cc(C)nc3c(C)cc(C)cc23)cc1OC | 0.763 ± 0.18 | 0.948 ± 0.054 | 0.838 ± 0.055 | 0.501 ± 0.038 | 0.767 ± 0.15 | 0.746 ± 0.07 | 0.589 (inactive)
7 | CCCCc1c(CCC)c(=N)c2ccccc2n1C.I | 0.992 ± 0.098 | 1.18 ± 0.091 | 1.56 ± 0.15 | 1.09 ± 0.048 | 1.67 ± 0.22 | 2.14 ± 0.32 | 1.01 (active)
8 | Cc1cc(NC(=O)c2ccoc2COc2ccccc2)no1 | 1.17 ± 0.063 | 1.08 ± 0.093 | 1.32 ± 0.071 | 1.21 ± 0.061 | 1.21 ± 0.23 | 1.46 ± 0.38 | 0.962 (active)
9 | CCCCc1oc2ccccc2c1C(=O)c1cc(I)c(OCCN(CC)CC)c(I)c1.Cl | 0.471 ± 0.038 | 0.988 ± 0.12 | 1.83 ± 0.34 | 0.55 ± 0.033 | 1.6 ± 0.12 | 1.77 ± 0.15 | 1 (active)
10 | CCOc1ccccc1OCCCCOc1cccc(C)c1 | 0.871 ± 0.064 | 0.936 ± 0.071 | 0.995 ± 0.028 | 0.996 ± 0.12 | 0.878 ± 0.13 | 0.96 ± 0.29 | 0.998 (active)
11 | O=[N+]([O-])c1ccc(N2CCOCC2)c(-c2nnn[nH]2)c1 | 0.98 ± 0.25 | 1.05 ± 0.11 | 0.918 ± 0.085 | 0.938 ± 0.045 | 1.11 ± 0.14 | 1.29 ± 0.17 | 0.996 (active)
12 | CC1=NN(C(=O)c2cccnc2)C(O)(c2ccccc2)C1 (centres undefined) | 0.893 ± 0.071 | 0.969 ± 0.1 | 0.949 ± 0.041 | 0.951 ± 0.09 | 1.05 ± 0.13 | 1.1 ± 0.2 | 0.994 (active)
13 | COc1cc2c(Nc3ccc(Br)cc3F)ncnc2cc1OCC1CCN(C)CC1 | 0.825 ± 0.04 | 1.01 ± 0.11 | 1.11 ± 0.094 | 0.975 ± 0.048 | 1.11 ± 0.17 | 1.29 ± 0.35 | 0.91 (active)
14 | CC(CN1c2ccccc2Sc2cccnc21)N(C)C.Cl (centres undefined) | 0.968 ± 0.075 | 0.926 ± 0.11 | 1.07 ± 0.042 | 1.03 ± 0.099 | 0.935 ± 0.14 | 0.921 ± 0.16 | 1 (active)
15 | Br.Cc1ccc(Sc2ccccc2N2CCNCC2)c(C)c1 | 0.328 ± 0.078 | 0.944 ± 0.11 | 1.78 ± 0.15 | 0.491 ± 0.057 | 1.27 ± 0.32 | 1.03 ± 0.12 | 0.527 (inactive)
16 | COC(=O)CNC(c1ccccc1)c1cc(Br)ccc1NC(=O)c1ccccc1 (centres undefined) | 1.06 ± 0.18 | 1.03 ± 0.12 | 1.33 ± 0.21 | 1.06 ± 0.035 | 1.16 ± 0.13 | 1.63 ± 0.19 | 1.01 (active)
17 | CC1CCC2C(C)(C)C3CC12CCC3(C)O (centres undefined) | 1.04 ± 0.081 | 0.883 ± 0.11 | 0.965 ± 0.094 | 0.999 ± 0.052 | 1.15 ± 0.16 | 1.25 ± 0.23 | 1.05 (active)
18 | CC(C)CN(C[C@@H](O)[C@H](Cc1ccccc1)NC(=O)O[C@H]1CCOC1)S(=O)(=O)c1ccc(N)cc1 | 1.51 ± 0.36 | 1.4 ± 0.43 | 1.63 ± 0.097 | 0.918 ± 0.028 | 1.29 ± 0.33 | 1.22 ± 0.14 | 0.998 (active)
19 | O=C(NCCC(CCO)c1ccccc1)c1cccc(Br)c1 (centres undefined) | 0.731 ± 0.033 | 1.03 ± 0.093 | 0.988 ± 0.053 | 0.653 ± 0.031 | 0.927 ± 0.18 | 0.958 ± 0.35 | 0.996 (active)
20 | Brc1ccc2ncnc(NCc3cccnc3)c2c1 | 1.22 ± 0.069 | 1.31 ± 0.11 | 1.02 ± 0.04 | 0.329 ± 0.014 | 0.498 ± 0.047 | 0.641 ± 0.11 | 1 (active)
21 | CCOc1nc2cccc(C(=O)O)c2n1Cc1ccc(-c2ccccc2-c2nc(=O)o[nH]2)cc1 | 1.29 ± 0.17 | 1.14 ± 0.32 | 1.12 ± 0.073 | 0.886 ± 0.042 | 1.41 ± 0.38 | 1.31 ± 0.12 | 1 (active)
22 | Cc1cc(C(=O)Nc2nnc(-c3ccc(F)cc3)o2)n(C)n1 | 0.915 ± 0.1 | 0.985 ± 0.084 | 1.1 ± 0.064 | 0.929 ± 0.059 | 1.18 ± 0.24 | 1.22 ± 0.5 | 0.873 (active)
23 | CC1(C)CC(=O)C2=C(C1)OC(N)=C(C#N)C2C1CC=CCC1 (centres undefined) | 1.02 ± 0.061 | 1.08 ± 0.099 | 1.11 ± 0.068 | 1.23 ± 0.041 | 1.29 ± 0.18 | 1.14 ± 0.12 | 0.9 (active)
24 | Nc1nc2ccc(OC(F)(F)F)cc2s1 | 0.955 ± 0.13 | 1.09 ± 0.3 | 1.02 ± 0.059 | 1.07 ± 0.044 | 1.15 ± 0.24 | 0.928 ± 0.14 | 0.965 (active)
25 | Cc1nnc(NN=Cc2ccc(O)c([N+](=O)[O-])c2)[nH]c1=O | 1.07 ± 0.14 | 1.01 ± 0.097 | 1.03 ± 0.035 | 0.98 ± 0.045 | 0.979 ± 0.14 | 1.01 ± 0.25 | 0.992 (active)
26 | O=C(Cn1c(=O)oc2ccccc21)N1Cc2cncnc2C1 | 0.853 ± 0.24 | 1.04 ± 0.052 | 0.988 ± 0.065 | 0.921 ± 0.042 | 0.991 ± 0.15 | 0.991 ± 0.12 | 0.998 (active)
27 | O=C(NN=Cc1c(O)ccc2ccccc12)c1ccccc1I | 1.54 ± 0.47 | 1.11 ± 0.096 | 1.02 ± 0.099 | 0.847 ± 0.043 | 1.47 ± 0.15 | 1.55 ± 0.17 | 1 (active)

— the supplement of paper PMC10646978
